From PubChem BioAssay AID1026 (Columbia University Molecular Screening Center, 2008)
Values without a mark were called inactive. No rule for the calls is given here.

Molecular target: Bifunctional epoxide hydrolase 2 (Homo sapiens) (UniProt P34913)
Assay: sEH inhibitor concentration-response potency, dose response, biochemical, human sEH, fluorescence, Infinite200 (AID 1026)
Settings: recombinant human sEH, fluorogenic substrate, at 0.2 µM, active compounds read high

Sequence of Bifunctional epoxide hydrolase 2 (Homo sapiens) (P34913 whole entry, looked up): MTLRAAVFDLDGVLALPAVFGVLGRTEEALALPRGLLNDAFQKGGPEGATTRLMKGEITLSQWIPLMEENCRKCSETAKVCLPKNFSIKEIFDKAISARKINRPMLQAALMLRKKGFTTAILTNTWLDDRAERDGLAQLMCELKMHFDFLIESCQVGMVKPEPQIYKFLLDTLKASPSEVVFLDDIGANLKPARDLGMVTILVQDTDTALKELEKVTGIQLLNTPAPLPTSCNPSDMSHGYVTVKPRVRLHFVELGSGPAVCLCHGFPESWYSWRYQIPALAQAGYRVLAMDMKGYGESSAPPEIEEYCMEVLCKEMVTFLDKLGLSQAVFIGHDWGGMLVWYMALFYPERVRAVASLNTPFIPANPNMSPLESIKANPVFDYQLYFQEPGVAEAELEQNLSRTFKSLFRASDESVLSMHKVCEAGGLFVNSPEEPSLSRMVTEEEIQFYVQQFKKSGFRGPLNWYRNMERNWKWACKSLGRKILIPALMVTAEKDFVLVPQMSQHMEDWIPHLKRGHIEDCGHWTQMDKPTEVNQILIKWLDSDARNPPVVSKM

SMILES	inhibition
Cc1ccc(SCCC(=O)NCCSCc2ccccc2C)cc1	52.5%
CCN(CCCNC(=O)CCCCn1c(=O)[nH]c2ccccc2c1=O)c1ccccc1	38.1%
CCCCCC(=O)Nc1ccc2oc(-c3ccncc3)nc2c1	31.2%
O=C(NCCC1=CCCCC1)C1CCCN(S(=O)(=O)c2ccccc2)C1 (centres undefined)	48.7%
O=C(NCCC1=CCCCC1)c1ccc(Cl)c(S(=O)(=O)N2CCOCC2)c1	68.1%
O=C(N[C@@H](Cc1ccccc1)C(=O)NC1CCCCCC1)c1ccco1	36.3%
CC(C)c1ccc(NC(=O)NC2CCN(CC(=O)Nc3cccc4ccccc34)CC2)cc1	62.2%
Cc1ccccc1C(=O)N1CCN(c2ccc(NC(=O)CSc3ccc(Cl)cc3)cc2)CC1	60.1%
O=C(NC12CC3CC(CC(C3)C1)C2)N1CCC(O)(c2ccc3c(c2)OCO3)CC1	46%
Cc1ccc(S(=O)(=O)N2CCCC(C(=O)NCCC3=CCCCC3)C2)cc1 (centres undefined)	35.1%
COc1ccc(CCNC(=O)c2ccc3c(c2)NC(=O)C(N2CCOCC2)S3)cc1OC (centres undefined)	49.2%
COc1ccc(/C=N/NC(=O)c2ccc(COc3ccccc3Cl)o2)cc1	55.4%
O=C(Nc1cccc(C(F)(F)F)c1)NC1CCCCC1	66.5%
O=C(CCC1CCCCC1)NNC(=O)NC12CC3CC(CC(C3)C1)C2	59.2%
O=C(CCSc1ccc(Cl)cc1)NC12CC3CC(CC(C3)C1)C2	46.4%
COc1ccc(NC(=O)N2CCC(c3nc(-c4cccs4)no3)CC2)cc1	62.9%
CC(C)(C)n1nnnc1CN1CCC(NC(=O)NC2CCCCC2)CC1	70.3%
CCOc1ccc(NC(=O)c2ccc(F)c(S(=O)(=O)N3CCN(c4ccccn4)CC3)c2)cc1	64.3%
CCC(C)c1ccc(NC(=O)c2cccs2)cc1 (centres undefined)	68%
CS(=O)(=O)N(Cc1ccc(C(=O)NCCSCc2ccco2)cc1)c1ccccc1	53.6%

SMILES	inhibition
CSc1cccc(NC(=O)Nc2ccc(Cl)cc2)c1	59.3%
O=C(NCCC(c1ccccc1)c1ccccc1)c1ccc(Br)o1	72%
O=C(NCc1ccc(N2CCCC2=O)cc1)NC1CCCCC1	47.5%
O=C(NCc1ccc2c(c1)OCO2)C1CCC(CNS(=O)(=O)c2cccc3nsnc23)CC1 (centres undefined)	59.7%
CCn1c(C(=O)N2CCCC(C(=O)NCCCc3ccccc3)C2)cc2sccc21 (centres undefined)	65.6%
O=C(NCCC1=CCCCC1)c1ccc(F)c(S(=O)(=O)N2CCOCC2)c1	60.6%
C/C(=N\NC(=O)Cc1cccn1C)c1cccc2ccccc12	40.4%
O=C(NCc1cccs1)C1CCC(CNS(=O)(=O)c2ccc(Br)s2)CC1 (centres undefined)	62.3%
O=C(Cc1ccc(Cl)cc1)Nc1ccc(N2CCN(C(=O)c3ccco3)CC2)c(Cl)c1	64.8%
O=C(NC1CCCCCCC1)C1CCN(S(=O)(=O)N2CCC3(CC2)OCCO3)CC1	49.5%
CCn1nc(CC(=O)Nc2ccc(-n3cnnn3)c(C)c2)c2ccccc2c1=O	48.9%
O=C(Nc1ccc2c(c1)nc1n2CCN(C2CCCCC2)C1)NC1CCCCC1	72.7%
CCc1c(C)nc2ncnn2c1N1CCC(C(=O)Nc2ccc(C)cc2)CC1	44.3%
CCOC(=O)c1sc(NC(=O)c2ccc(C)s2)cc1C	59.1%
CCC(C)[C@H](NC(=O)NCc1ccccc1Cl)C(=O)OC (some centres undefined)	48.1%
O=C(Nc1ccc(Cl)cc1)N1CCC(c2nc(-c3ccccc3Cl)no2)CC1	62.8%
O=C(NC12CC3CC(CC(C3)C1)C2)N1CC2Cc3cccc(=O)n3C(C2)C1 (centres undefined)	54.2%
CC(NC(=O)NC12CC3CC(CC(C3)C1)C2)C1CCCO1 (centres undefined)	71.5%
COc1ccc(N2CCC(CNC(=O)Nc3cccc(OC)c3)C2)cc1 (centres undefined)	44.5%
